Experimental data: ChEMBL document CHEMBL3988442, “University of Dundee, Small-Polar-MMV Screening Library” (2021)

These compounds were tested against Chromo domain-containing protein 1 (Saccharomyces cerevisiae (strain ATCC 204508 / S288c) (Baker's yeast)) (UniProt P32657) (assay: ScCHD-1 Enzyme Inhibition Assay). Details: 30 µM.
Type: functional
Parameters: scale not given: in the data most compounds retested in dose-response had high values

Chain of Chromo domain-containing protein 1 (Saccharomyces cerevisiae (strain ATCC 204508 / S288c) (Baker's yeast)) (P32657 whole entry, the tested form may be a part): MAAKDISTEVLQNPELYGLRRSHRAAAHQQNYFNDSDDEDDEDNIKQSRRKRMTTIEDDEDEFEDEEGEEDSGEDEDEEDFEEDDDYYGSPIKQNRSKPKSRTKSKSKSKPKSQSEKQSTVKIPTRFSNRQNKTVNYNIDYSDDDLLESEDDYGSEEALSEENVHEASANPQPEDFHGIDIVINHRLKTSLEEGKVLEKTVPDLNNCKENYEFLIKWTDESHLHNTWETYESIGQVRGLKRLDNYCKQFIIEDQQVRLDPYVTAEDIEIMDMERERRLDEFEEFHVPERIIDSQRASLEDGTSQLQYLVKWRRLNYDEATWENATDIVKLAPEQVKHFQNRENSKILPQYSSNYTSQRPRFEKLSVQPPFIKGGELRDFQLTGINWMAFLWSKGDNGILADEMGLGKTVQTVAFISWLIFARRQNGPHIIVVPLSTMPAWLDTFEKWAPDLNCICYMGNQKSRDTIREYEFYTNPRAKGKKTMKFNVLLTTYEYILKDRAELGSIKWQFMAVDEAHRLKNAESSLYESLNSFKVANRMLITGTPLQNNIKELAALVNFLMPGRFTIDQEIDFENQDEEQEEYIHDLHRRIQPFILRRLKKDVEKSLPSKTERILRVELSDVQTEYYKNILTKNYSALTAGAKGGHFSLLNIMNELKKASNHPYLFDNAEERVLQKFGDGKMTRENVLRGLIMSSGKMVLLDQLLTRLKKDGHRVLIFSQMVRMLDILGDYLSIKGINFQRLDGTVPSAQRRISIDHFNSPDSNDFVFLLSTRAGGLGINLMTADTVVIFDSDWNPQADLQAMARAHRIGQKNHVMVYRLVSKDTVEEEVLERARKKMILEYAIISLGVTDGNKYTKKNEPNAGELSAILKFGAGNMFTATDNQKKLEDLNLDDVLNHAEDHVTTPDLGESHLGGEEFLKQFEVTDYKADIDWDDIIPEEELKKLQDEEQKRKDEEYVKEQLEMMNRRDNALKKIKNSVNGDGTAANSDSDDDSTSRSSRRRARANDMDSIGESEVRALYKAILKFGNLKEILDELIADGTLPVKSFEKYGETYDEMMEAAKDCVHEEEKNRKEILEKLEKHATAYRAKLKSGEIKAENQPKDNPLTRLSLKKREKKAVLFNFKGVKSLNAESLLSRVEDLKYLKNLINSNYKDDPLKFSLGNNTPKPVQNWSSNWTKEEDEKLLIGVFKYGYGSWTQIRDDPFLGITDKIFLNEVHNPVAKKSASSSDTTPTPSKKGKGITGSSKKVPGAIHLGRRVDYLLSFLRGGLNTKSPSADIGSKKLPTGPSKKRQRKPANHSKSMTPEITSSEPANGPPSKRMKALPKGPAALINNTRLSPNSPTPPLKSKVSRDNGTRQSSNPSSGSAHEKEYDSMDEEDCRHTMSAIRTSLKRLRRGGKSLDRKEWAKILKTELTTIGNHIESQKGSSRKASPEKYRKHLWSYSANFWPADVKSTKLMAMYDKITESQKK

| Compound | Percent Effect [%] |
| --- | --- |
| CN(C)C(=O)COC[C@]12COC[C@H]1CN(CC1CCC1)C2 | -9.34 |
| COCCN1CC[C@H](O)[C@@H]1Cc1ccccc1 | -4.88 |
| Cc1cc(O)nc(C2CCCN(Cc3ccncc3)C2)n1 (stereo not given) | -12.3 |
| CN(C)C(=O)c1ccc2c(c1)N(C)C(CC(=O)NCc1ccno1)CO2 (stereo not given) | -2.72 |
| COc1c(CNCc2ccc(C(=O)NC3CC3)cc2)c(C)nn1C | -6.42 |
| CN(C)CC1CN(C(=O)NCc2ccccc2)Cc2nccn2C1 (stereo not given) | 1.81 |
| CC(=O)NCC(=O)N1CCC2(CC1)CN(c1cccnc1)C(=O)CO2 | 0.305 |
| O=C(NCCN1CCOCC1)c1cc(-c2ccc3c(c2)CCO3)n[nH]1 | -6.47 |
| CC(C)c1cc(NC(=O)CN2CCCC2Cn2cccn2)on1 (stereo not given) | 9.14 |
| CCC(=O)Nc1nnc(CCCOc2ccccc2)s1 | -0.786 |
| Cc1cc(C)n(C2CCCN(C(=O)C3=NN(C)C(=O)CC3)C2)n1 (stereo not given) | -9.84 |
| CC1CCc2nc(O)c(C(=O)NCc3cccc(F)c3)cc2C1 (stereo not given) | -2.98 |
| Cc1nc2c(c(NC3CC3)n1)CCN(C(=O)C(C)(C)O)CC2 | -1.94 |
| CCCN1CCC(N(Cc2ncc(C)o2)C(C)=O)C1 (stereo not given) | -1.33 |
| O=C1NCCN1C1CCCN(Cc2coc(-c3ccc(F)cc3)n2)C1 (stereo not given) | -6.73 |
| Cc1noc(C)c1CN(C)CC1CCCN1c1cccnn1 (stereo not given) | -25.9 |
| Cc1noc(C)c1CN1C(=O)[C@H]2CC[C@@H]1CN(Cc1cccnc1N)C2 | 3.37 |
| Cc1cc(C)n(CC2CCCCN2Cc2cscn2)n1 (stereo not given) | -10.8 |
| Cc1cc(CNC(=O)C2CCCCN2C(=O)OC(C)(C)C)no1 (stereo not given) | -3.75 |
| O=C(c1csc(-c2cccs2)n1)N1CCCC1Cn1cccn1 (stereo not given) | 0.105 |

| Compound | Percent Effect [%] |
| --- | --- |
| O=C(CSCC1CC1)N1CCCC(c2nccn2Cc2ccncc2)C1 (stereo not given) | -2.97 |
| CCN1CC(C(=O)N2CCC(Oc3ccccc3Cl)CC2)CC1=O (stereo not given) | -5.81 |
| CNC(=O)CCNC(=O)c1cccc(Cn2nc(C)cc2C)c1 | -5.17 |
| CN(CC(=O)N1CCCC1Cn1cccn1)C1CC1 (stereo not given) | -3.87 |
| O=C(Cn1nc(-c2ccc(F)cc2)oc1=O)Nc1ccccc1 | -11.6 |
| Cc1cnccc1N1CCCN(C(=O)CCCc2cn[nH]c2)CC1 | -3.49 |
| Cc1ncccc1CNCC1CCN(CC(O)c2ccccc2)CC1 (stereo not given) | -29.1 |
| CCc1nc(CN(C)C2CCN(Cc3cnc(C)cn3)C2)no1 (stereo not given) | -17 |
| CSc1ccc(NC(=O)Nc2ccc3c(c2)N(S(C)(=O)=O)CC3)cc1 | -6.55 |
| O=C(Cn1ccc2c(Cl)cccc21)N[C@@H](C(=O)O)c1ccccc1 | -4.5 |
| Cc1ccc(C2CSCCN2C(=O)c2ccsc2)o1 (stereo not given) | -3.21 |
| COc1ccc(NC(=O)CNc2ccc(Br)cc2F)cc1 | -4.78 |
| CNS(=O)(=O)c1cccc(CNc2cc(C(F)(F)F)ccn2)c1 | -1.45 |
| CN(C)c1ccc(CCNC(=O)C2CCC(=O)N(C3CCCC3)C2)cc1 (stereo not given) | -5.65 |
| CC(C)c1nn(C)c(N2CCOCC2)c1CN[C@H](C)CO | -4.66 |
| Cc1nccn1CC1CCCN1S(=O)(=O)Cc1ccon1 (stereo not given) | -7.21 |
| COc1cccc(OCCNC(=O)CN2CCN(C)CC2C)c1 (stereo not given) | -8.99 |
| Cc1cc(C)cc(N(C)S(=O)(=O)c2cc(C(=O)O)cs2)c1 | -4.94 |
| CCOc1cccc(C(C)NCc2ccc(OC)c(OC)c2OC)c1 (stereo not given) | -6.92 |
| CC(NC(=O)CNCCn1cccn1)c1ccc2c(c1)CCCC2 (stereo not given) | -9.3 |
